Measurements reported in article PMC10163288.
The list is a sample of the results. The hit rate among all sequences tested is not known here.

B1: il10ra_site1_sap_23_mot_0eddeacbb14b769e73e254714f31e2f9_0001_af2_000000127_0001_37_51_H_._HHH_b1_00538_0001_0000500024_0000001_0_0001 (protein)
chain: SSSSSEEEEKAKELIELLEELAKEGDPEEFNRVALEAVRLVLELGDAELLRELWELFKSVSSSSS
B2: il10ra_site1_normal_mot_HHH_b1_08477_000000091_0001_40_57_H_._HHH_b1_03479_0001_0000200016_0000001_0 (protein)
chain: SSSSSEEEERVRQALRFAEALYKSGNPEAAESLLRVLVQSLRRLGNEELVELVEQVLEELNSSSS
B3: il10ra_site1_normal_mot_8756ee2cf497b5429c717dfc0c0bcfd6_0001_000000186_0001_1_13_H_._HHH_b2_04770_af2_0001_0000400016_0000001_0_af2pred_0001 (protein)
chain: SSSSSSDEELKRVQELIRRAAKITDEEELREVLEEAKELAEELGNEILRVIVEFLLELMTSSSSS
B4: il10ra_site1_sap_15_mot_HHH_b2_04646_000000019_0001_1_20_H_._HHH_b1_08112_af2_0001_0000300009_0000001_0_0001 (protein)
chain: SSSSDVEEEVEELLEQAEELARRGNPEEAYKLLKEAAELASEANDPELQRLVVEVSRRVIGSSSS
B5: il10ra_site1_sap_24_mot_HHH_b1_04771_000000013_0001_40_56_H_._HHH_b2_02918_af2_0001_0000100007_0000001_0_0001 (protein)
chain: SSSSDDEERVKQAIRFARWLLENGDKEAAKRIVEAAQDIARKGGNEELVQELEELEEEIKSSSSS
B6: il10ra_site1_sap_20_mot_HHH_b1_04573_000000273_0001_43_57_H_._HHH_b2_07679_0001_0000100005_0000002_0_0001 (protein)
chain: SSSSSDENEEIYRLLREAAEALANGNPEEAREIVEQAVELAEEANSQVLLFNAEYLLRQINSSSS
B7: il10ra_site1_sap_24_mot_HHH_b1_00999_000000080_0001_41_55_H_._HHH_b1_05694_af2_0001_0000300017_0000001_0_0001_af2pred_dldesign_0_af2pred (protein)
chain: SSSSDPQRVVELIHEANRLVDEGRLDEAERLLEEALRLARAADDAELAAAVEKALAFVRSLSSSS
B8: il10ra_site1_normal_mot_HHH_b1_00999_000000080_0001_41_55_H_._HHH_b1_02815_0001_0000700030_0000002_0 (protein)
chain: SSSSDEEEERSKELLEELEELLRRGDQHRFLRLLQHIVRFAFEVSDEELLHEVWRLAREFGSSSS
B9: il10ra_site1_normal_mot_HHH_b1_05357_000000034_0001_23_39_H_._HHH_b2_00878_af2_0001_0000100001_0000001_0_af2pred_0001 (protein)
chain: SSSSSSDLEEEVEKLLEEAEKIEDQLRLAYVLTRAYAVANRLNDPELRELIREVAKKLSSSSSSS
B10: il10ra_site1_normal_mot_0cd074c2d6d3de76f1399c5a775575d2_0001_1_af2_000000000_0001_16_30_H_._a6da520ff4a02840130205282d0b8d49_0001_0001_0000200007_0000001_0_af2 … (protein)
chain: SREQAILYAAIVASGGDEDRIEHLLEIYYEFTGDPAVKEVLERLRAAKAAGIPAEELLKQLEAEN
B11: il10ra_site1_sap_20_mot_HHH_b1_01886_000000262_0001_1_18_H_._HHH_b1_05552_af2_0001_0000500031_0000001_0_0001_af2pred_dldesign_0_af2pred (protein)
chain: SSSSSDLAAVLAEAEALFARSKTVSPEEKEVILQRIVDLALKHENLEVAKLANELLKELSSSSSS
B12: il10ra_site1_sap_25_mot_2c1a291787c6f40772924d4e9068d803_0001_af2_000000187_0001_34_48_H_._HHH_b2_07308_af2_0001_0000400007_0000002_0_0001_af2pred_0001 (protein)
chain: SSSSSTREEVIKRVIELLREARRIEDPEEREEVLEEAHRLAEEGNNELLKFIVESLERKLSSSSS
B13: il10ra_site1_sap_16_mot_HHH_b2_06643_000000103_0001_1_18_H_._HHH_b2_07694_0001_0000100008_0000001_0_0001_af2pred_0001 (protein)
chain: SSSSSSEEEELAELALRLLVEALQHGDPELREEIKELIEEAEKVGDERVVRLLRAALRALSSSSS
B14: il10ra_site1_normal_mot_8756ee2cf497b5429c717dfc0c0bcfd6_0001_000000186_0001_1_13_H_._HHH_b2_05079_af2_0001_0000100002_0000002_1_af2pred_dldesign_0_af2pred (protein)
chain: SSSSSSELEELKNLIKEIAELLYEGKPEEARELLEKAEELAKKLGNKTALATLDYLRRQIESSSS
B15: il10ra_site1_sap_25_mot_HHH_b2_05323_000000159_0001_1_18_H_._HHH_b1_08298_af2_0001_0000500034_0000001_0_0001 (protein)
chain: SSSSDEELQEAFELLREAVEALLDGNPEEAEKLLEEARKLAEEAGNRLLRWQIEWLLEKVRSSSS
B16: il10ra_site1_normal_mot_HHH_b2_00441_000000147_0001_1_18_H_._HHH_b1_04947_af2_0001_0000200007_0000001_0_af2pred_0001 (protein)
chain: SSSSDEYLKKAIRALFRAIKRAIELGDEEVVRLALKDLRFLAREHNDEEAEELLKELEELLSSSS
B17: il10ra_site1_normal_mot_HHH_b2_00984_000000042_0001_1_20_H_._HHH_b2_07534_0001_0000600066_0000001_1 (protein)
chain: SSSSDEEEKRLEELLEEVRELLERGDPERAARLAQELLRHIFRASDEEALQELWELIKREASSSS
B18: il10ra_site1_normal_mot_HHH_b2_03328_af2_000000127_0001_1_19_H_._HHH_b1_03894_0001_0000100001_0000001_0 (protein)
chain: SSSSSSNELYELSREALELFANGNPEEAQRVVEEAIELAEELGNRVILFTLRHLLRVISSSSSSS
B19: il10ra_site1_normal_mot_HHH_b1_08477_000000091_0001_40_57_H_._HHH_b2_05084_0001_0000800035_0000001_0 (protein)
chain: SSSSDIAEETARFLLEMAERLIEQGNPEYARQALRFALRLARDAGNPELEEEIQKLLEELGSSSS
B20: il10ra_site1_normal_mot_HHH_b2_06857_af2_000000179_0001_42_54_H_._HHH_b2_07752_af2_0001_0000500038_0000002_0 (protein)
chain: SSSSNELHEELYELIRKAAELARNGNPEEAEKVLEEARKIAEELNNELAEFQIRFLERLLSSSSS
B21: il10ra_site1_sap_4_mot_HHH_b2_01447_af2_000000258_0001_1_20_H_._HHH_b1_07772_0001_0000100001_0000002_0_0001 (protein)
chain: SSSSDTRELYRLSREAMELLARGNPEEAEKVLEEAIEIAREAGDFNFLFNLEHVLKVIEQSSSSS
B22: il10ra_site1_sap_15_mot_HHH_b2_05813_000000266_0001_1_19_H_._ems_3hC_1310_0001_af2_0001_0000600040_0000002_0_0001 (protein)
chain: SSSSADEEFEFTREKYEEARELLQNGNPEEAEEVLEEAREYLKEAGNWAALFAVEVLLKQLSSSS

These binders were tested against il10ra, Q13651 (assay: yeast display titration).
Chain of il10ra, Q13651 (Q13651 whole entry): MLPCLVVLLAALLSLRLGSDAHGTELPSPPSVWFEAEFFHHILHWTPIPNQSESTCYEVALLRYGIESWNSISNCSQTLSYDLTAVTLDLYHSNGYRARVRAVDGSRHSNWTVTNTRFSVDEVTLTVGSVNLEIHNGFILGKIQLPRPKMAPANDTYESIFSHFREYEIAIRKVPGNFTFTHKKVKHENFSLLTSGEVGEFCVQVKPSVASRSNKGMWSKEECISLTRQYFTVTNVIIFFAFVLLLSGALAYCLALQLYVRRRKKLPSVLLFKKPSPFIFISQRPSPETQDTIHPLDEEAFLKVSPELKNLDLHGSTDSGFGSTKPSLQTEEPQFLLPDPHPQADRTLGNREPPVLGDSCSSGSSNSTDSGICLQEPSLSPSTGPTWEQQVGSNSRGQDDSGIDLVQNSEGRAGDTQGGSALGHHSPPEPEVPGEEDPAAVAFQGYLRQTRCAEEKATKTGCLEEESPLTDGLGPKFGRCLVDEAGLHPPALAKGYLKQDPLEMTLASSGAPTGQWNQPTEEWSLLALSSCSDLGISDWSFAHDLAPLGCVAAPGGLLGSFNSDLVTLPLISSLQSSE

Apparent Kd, inactive:
B1 no binding seen, B2 no binding seen, B3 no binding seen, B4 no binding seen, B5 no binding seen, B6 no binding seen, B7 no binding seen, B8 no binding seen, B9 no binding seen, B10 no binding seen, B11 no binding seen, B12 no binding seen, B13 no binding seen, B14 no binding seen, B15 no binding seen, B16 no binding seen, B17 no binding seen, B18 no binding seen, B19 no binding seen, B20 no binding seen, B21 no binding seen, B22 no binding seen
